Assay results reported in PubChem BioAssay AID1209 (Sanford-Burnham Center for Chemical Genomics, 2008).
The campaign covered roughly 190,000 compounds. About 810 (0.43%) were called active. Only a selection was taken, and actives are over-represented in it overall. Unmarked numbers belong to inactive results. Cut-off read from the data, not from the text of the source: active = inhibition above about 50%; inactive = the rest.

target: Mannose-6-phosphate isomerase (Homo sapiens) (UniProt P34949); assay: inhibitors of human PMI, primary screen, biochemical, fluorescence intensity, coupled assay (AID 1209); settings: purified PMI enzyme, at 20 µM, hits give high values;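 note: plate controls were DMSO vehicle for no effect and wells lacking substrate for full effect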
Sequence (P34949 whole entry, looked up): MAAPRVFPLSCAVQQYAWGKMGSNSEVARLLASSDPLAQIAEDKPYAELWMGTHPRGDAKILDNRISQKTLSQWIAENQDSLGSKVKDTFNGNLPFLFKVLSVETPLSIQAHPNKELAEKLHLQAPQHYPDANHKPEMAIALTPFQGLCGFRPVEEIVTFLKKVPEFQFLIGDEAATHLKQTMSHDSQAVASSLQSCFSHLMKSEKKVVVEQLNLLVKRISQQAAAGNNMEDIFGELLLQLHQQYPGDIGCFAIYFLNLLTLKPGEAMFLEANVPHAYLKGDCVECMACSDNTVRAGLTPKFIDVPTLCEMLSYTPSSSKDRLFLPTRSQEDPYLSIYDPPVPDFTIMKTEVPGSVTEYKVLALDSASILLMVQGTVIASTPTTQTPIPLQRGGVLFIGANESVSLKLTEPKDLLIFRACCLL

Point of comparison: CCNC(=S)N(Cc1ccco1)Cc1cc2cc3c(cc2[nH]c1=O)OCCO3, inhibition 17.8%. Against it:
- Cc1cc2cc(CN(CC3CCCO3)C(=S)NCc3ccco3)c(=O)[nH]c2cc1C (stereo not given) — lower, 9%
- CC(C)CNC(=S)N(Cc1ccco1)Cc1cc2cc3c(cc2[nH]c1=O)OCCO3 — higher, 19.9%
- CN(C)CCN(Cc1cc2cc3c(cc2[nH]c1=O)OCO3)C(=S)NCc1ccco1 — lower, 9.6%
- O=c1[nH]c2cc3c(cc2cc1CN(CCCO)C(=S)NCc1ccco1)OCO3 — lower, 11.2%
- Cc1ccc2[nH]c(=O)c(CN(CC3CCCO3)C(=S)NCc3ccco3)cc2c1 (stereo not given) — the same, 17.8%
- O=C(Cn1cnc2ccccc2c1=O)NCCC(=O)Nc1ccc2c(c1)OCO2 — lower, -1.6%
- Fc1ccc(-c2cc(C(F)(F)F)n3ncnc3n2)cc1 — lower, -18.4%
- COC(=O)c1ccc(-n2c(C)cc(C(=O)COC(=O)CC3Sc4ccccc4NC3=O)c2C)cc1 (stereo not given) — lower, 3.1%
- CCOC(=O)c1nnc(-c2ccc(C)cc2)nc1Oc1ccccc1Cl — lower, 13.7%
- CCOC(=O)c1sc(NC(=O)/C=C/c2ccccc2)nc1C — lower, -6.9%
- CCOC(=O)c1sc(N/N=C/c2cccc(C)c2)nc1C — lower, 7.8%
- Cc1ccc(-n2nnc3c(=O)n(Cc4ccccn4)cnc32)cc1C — lower, -5.8%
- CCN(CC)c1ccc(/C=N/NC(=O)Cc2cccs2)cc1 — lower, 15.6%
- Cc1ccc(NC(=O)C2CCN(S(=O)(=O)c3c(C)noc3/C=C/c3ccco3)CC2)nc1 — lower, 9.1%
- Cc1cccc(NC(=O)C2CCN(S(=O)(=O)c3c(C)noc3/C=C/c3ccco3)CC2)n1 — lower, -3.8%
- Cn1cccc1CC(=O)N/N=C/c1cccc2ccccc12 — lower, 4.2%
- COc1ccc(S(=O)(=O)N2CCC(C(=O)NCc3ccccn3)CC2)cc1Cl — lower, 16.7%
- COc1ccc(S(=O)(=O)N2CCCC(C(=O)NCc3ccccn3)C2)cc1 (stereo not given) — lower, 14%
- O=C(O)CSc1nnc(Cn2nnc3ccccc32)n1CCc1ccccc1 — lower, -12.5%
- COc1ccc(CN(CC2CCC(C(=O)O)CC2)C(=S)Nc2ccccc2OC)cc1 (stereo not given) — lower, -7.5%
- O=[N+]([O-])c1ccc(Sc2n[nH]c(-c3ccccc3)n2)nc1 — lower, 16.5%
- O=[N+]([O-])c1ccc(Sc2n[nH]c(-c3ccco3)n2)nc1 — lower, 8.5%
- O=C(O)CC(NC(=O)COc1ccc(Cl)cc1Cl)C(=O)O (stereo not given) — lower, 4.9%
- CCCCCCn1c(=O)[nH]c2nc3cc(N)c(C)cc3nc2c1=O — higher, 35.2%
- Cc1cc(C)cc(Nc2cc(=O)n(C3CCCCC3)c(=O)[nH]2)c1 — lower, 12.2%
- N#CCCN(C(=O)CSc1ccc2c(c1)OCCO2)c1ccccc1 — lower, 3.1%
- Cc1ccc(NC(=O)c2ccc(Br)o2)cc1S(=O)(=O)N(C)C — lower, -19%
- CCN(C(=O)c1cc2cccc(OC)c2oc1=O)C1CCCCC1 — lower, -7.8%
- N#Cc1cc(N)ccc1Sc1ccccc1 — lower, 4.7%
- COc1ccc(S(=O)(=O)N2Cc3ccccc3CC2C(=O)O)cc1OC (stereo not given) — lower, -6.9%
- Nc1ncnc2nc(SCc3ccccc3)[nH]c12 — lower, 9.5%
- CC(C)Sc1nc2ncnc(N)c2[nH]1 — lower, -8.9%
- Cc1ccc(C)n1-c1cccc(S(=O)(=O)N2CCOCC2)c1 — lower, -13.2%
- O=c1[nH]c2c(c3c1CCCC3)CCCC2 — lower, 16.2%
- O=C(CSC(=S)N1CCCC1)c1cc(Br)cc(Br)c1O — higher, 33.3%
- CC1CCCN(C(=S)SCC(=O)O)C1 (stereo not given) — lower, 0.8%
- COc1cc(/C=C2\SC(=Nc3ccccc3)N(CCc3c[nH]c4ccccc34)C2=O)ccc1OC(C)C(=O)O (stereo not given) — lower, 8%
- COc1cc(C(=O)OCC(=O)Nc2c(F)c(F)c(F)c(F)c2F)cc(OC)c1OC — lower, -2.4%
- O=C(NC1CCCCC1)C(c1ccc(O)c(O)c1)N(C(=O)Cn1nnc2ccccc21)c1cccc(O)c1 (stereo not given) — higher, 47.5%
- Cc1ccc(N(C(=O)Cn2nnc3ccccc32)C(C(=O)NC2CCCCC2)c2cn(C)nc2C)cc1 (stereo not given) — lower, -4.2%
- Cc1cc(C)n(-c2nc3ccccc3n3cnnc23)n1 — lower, -2.9%
- COc1ccc(OC)c(NC(=O)c2cc3c(=O)n4ccccc4nc3n2C)c1 — lower, -10.9%
- COc1ccc(NC(=S)NNC(=O)c2nnn(-c3ccccc3)c2C)cc1 — lower, -2%
- Cc1ccccc1N(CC(=O)Nc1ccccc1C(=O)NCc1ccco1)S(=O)(=O)c1ccccc1 — lower, -11.7%
- C=CCNc1nc(N2CCOCC2)c(C#N)c2c1CN(C)CC2 — lower, 9.5%
- CN1CCc2c(C#N)c(N3CCCCC3)nc(NCc3ccccc3)c2C1 — higher, 26.6%
- CCN1CCc2c(C#N)c(N3CCCCC3)nc(NCc3ccccc3)c2C1 — higher, 30.4%
- N#Cc1c(NCCCO)nc(-c2ccccc2)c2c1CCCC2 — lower, 13.8%
- N#Cc1c(NCCN)nc(NCc2ccccc2)c2c1CCN(Cc1ccccc1)C2 — the same, 17.8%
- CCN1CCc2c(C#N)c(NCc3ccccc3)nc(N(CC)CC)c2C1 — lower, 3%

In the case of O=c1[nH]c2cc3c(cc2cc1CN(Cc1cccnc1)C(=S)NCc1ccco1)OCCO3, the inhibition is reported as 59.7% (active).
In the case of O=c1[nH]c2cc3c(cc2cc1CN(Cc1cccnc1)C(=S)NCc1ccco1)OCO3, the inhibition is reported as 53.9% (active).
In the case of Cc1ccc2cc(CN(CC3CCCO3)C(=S)NCc3ccco3)c(=O)[nH]c2c1 (stereo not given), the inhibition is reported as 54.6% (active).
CCOC(=O)c1sc(N/N=C/c2ccccc2)nc1C was tested, and the inhibition was 60.3% (active).
In the case of Cc1cccnc1NC(=O)C1CCN(S(=O)(=O)c2c(C)noc2/C=C/c2ccco2)CC1, the inhibition is reported as 50.7% (active).
For COc1ccc(S(=O)(=O)N2CCCC(C(=O)NCc3ccccn3)C2)cc1Cl (stereo not given), the inhibition was 62.4% (active).
O=[N+]([O-])c1ccc(Sc2n[nH]c(-c3ccncc3)n2)nc1 was tested, and the inhibition was 60.8% (active).
With Cc1cc2nc3c(=O)n(C4CCCCC4)c(=O)[nH]c3nc2cc1N the inhibition was 51.7% (active).
In the case of CCC(Sc1nc2ncnc(N)c2[nH]1)C(=O)O (stereo not given), the inhibition is reported as 64.8% (active).
For CC1CCCN(C(=S)SCC(=O)c2cc(Br)cc(Br)c2O)C1 (stereo not given), the inhibition was 66.4% (active).
With CC(=O)Nc1ccc(N(C(=O)Cn2nnc3ccccc32)C(C(=O)NC2CCCC2)c2ccc(O)c(O)c2)cc1 (stereo not given) the inhibition was 61.2% (active).
With C=CCNc1nc(NCc2ccccc2)c(C#N)c2c1CN(C)CC2 the inhibition was 54.4% (active).
With CCN1CCc2c(C#N)c(NCc3ccccc3)nc(NCCO)c2C1 the inhibition was 52.6% (active).
For N#Cc1c(NCCCO)nc(NCc2ccccc2)c2c1CCN(Cc1ccccc1)C2, the inhibition was 56.3% (active).
